NPC1 prom act = qHTS Assay for NPC1 Promoter Activators; Huh7 NPC1 promoter luciferase reporter, 24 h; Potency, µM (doses to about 9.22 µM), without a hit: top-dose activation, most hits filed as activators; actives 2.4% (n = 320,000); also: % of control where 0% means no effect; nearly all actives have a fitted effect of over 60% in size
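Stable NPC1-promoter luciferase Huh7 line; cpd (DMSO) 24 h, 37 °C, 5% CO2; Amplite luciferase reagent 10 min RT; luminescence readout. qHTS format.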
FLuc modulator = qHTS profiling assay for firefly luciferase inhibitor/activator using purifed enzyme and Km concentrations of substrates (counterscreen for miR-21 project) | Potency, µM (titrated, usually from 57.5 µM), for inactives: at the highest dose activity change, negative = inhibition, usual class: inhibitors | purified FLuc, Km substrates, luminescence inhibition | actives 6.9% (n = 360,000) | Luciferin 4-monooxygenase (Photinus pyralis), P08659;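 also: plate controls were vehicle for no effect and reference inhibitor for full effect; nearly all actives have a fitted effect of over 55% in size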
Target sequence (P08659 whole entry, looked up): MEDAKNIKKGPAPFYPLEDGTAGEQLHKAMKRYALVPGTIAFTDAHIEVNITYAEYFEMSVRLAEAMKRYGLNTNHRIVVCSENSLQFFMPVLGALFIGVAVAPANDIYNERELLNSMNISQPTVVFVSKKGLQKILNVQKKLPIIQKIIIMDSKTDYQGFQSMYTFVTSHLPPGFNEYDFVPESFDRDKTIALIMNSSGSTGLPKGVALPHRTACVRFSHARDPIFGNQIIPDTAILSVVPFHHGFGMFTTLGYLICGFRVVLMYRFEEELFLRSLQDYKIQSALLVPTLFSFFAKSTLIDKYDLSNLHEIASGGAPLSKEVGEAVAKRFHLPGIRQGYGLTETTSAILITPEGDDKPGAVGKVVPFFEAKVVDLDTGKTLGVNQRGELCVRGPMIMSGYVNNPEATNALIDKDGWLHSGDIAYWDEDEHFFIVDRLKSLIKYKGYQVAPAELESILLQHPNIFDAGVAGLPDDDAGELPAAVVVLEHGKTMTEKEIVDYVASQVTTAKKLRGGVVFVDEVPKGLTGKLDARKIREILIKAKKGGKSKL
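Biochemical qHTS of compounds, final roughly 60 µM downward over six points, against 10 nM purified firefly luciferase using Km concentrations of substrates (10 uM D-luciferin, 10 uM ATP) in Tris acetate pH 7.5 buffer; luminescence output.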
Rab9 promoter act = qHTS Assay for Rab9 Promoter Activators. Potency, µM (doses to about 9.22 µM), for the others: at the highest dose activation, negative = inhibition, hits mostly activators. Huh7 Rab9 promoter-luciferase reporter, luminescence, 24 h. actives 2.8% (n = 320,000); also: % of control where 0% means no effect; nearly all actives have a fitted effect of over 60% in size
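Steps: seed 1500 Huh7 Rab9-luc cells per well, rest 2 h at 37 °C; add compound in DMSO; incubate 24 h; add luciferase reagent, 10 min ambient; read luminescence.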
ELG1 genotox = qHTS screen for small molecules that induce genotoxicity in human embryonic kidney (HEK293T) cells expressing luciferase-tagged ELG1; HEK293T ELG1-luciferase reporter, luminescence, 16 h; Potency, µM (titrated, usually from 46 µM), for the others: at the highest dose activity change, positive = activation, usual class: activators; actives 1.3% (n = 330,000); AID 504466, 2011; also: % of control where 0% means no effect; nearly all actives have a fitted effect of over 60% in size
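Screening used a luciferase reporter fused to human ELG1 in HEK293T cells. Luminescence was read on a CCD plate imager after 16 hr exposure and 30 min ONE-Glo incubation.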
SMN2 splice enh = qHTS Assay for Enhancers of SMN2 Splice Variant Expression | HEK293 SMN2-luciferase splicing reporter, luminescence, 30-36 h | Potency, µM (top dose mostly 46.1 µM), without a hit: top-dose activity change, positive = activation, hits mostly activators | actives 2.8% (n = 210,000); also: % of control where 0% means no effect; nearly all actives have a fitted effect of over 55% in size
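qHTS luciferase splicing reporter: luminescence rises when SMN2 exon 7 is included in transfected HEK293 cells. Compound exposure lasted 30-36 h at 37C, with 4.5 mM final sodium butyrate as control, followed by a ONE-Glo read.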
Numbers without * were called inactive; ? = inconclusive; · = not tested or not shown; [ ] = dose if it differs, or a comment. This is a sample that favours compounds with a hit; in the whole collection about 7.4% have one here. Calls follow the shape of the dose curve; as a rule, active = well fitted curve in the direction sought with a large enough effect; inconclusive = small, poorly fitted or top-dose-only effect, or another doubt; inactive = no such curve, though single readings can be large; an effect the other way counts as inactive or inconclusive. Potency is read from the fitted curve at half-maximal effect.

SMILES | NPC1 prom act | FLuc modulator | Rab9 promoter act | ELG1 genotox | SMN2 splice enh
O=C1/C(=C\c2cccnc2)CCc2ccccc21 | -7% | 6µM* | 4% | 12% | ·
O=C1Cc2c([nH]c3ccc(Br)cc23)-c2ccccc2N1 | 0.52µM* | · | 0.37µM* | · | 11µM*
CC1CCCN(Cc2c(O)ccc3c(=O)c(-c4nc5ccccc5s4)c(N)oc23)C1 (stereo not given) | 9% | 6.7µM* | 5% | 5% | -15%
CCOC(=O)c1n[nH]c2ccccc12 | -4% | 2% | -3% | 0% | -5%
O=C1CCn2nc(-c3ccc(Cl)cc3)cc2N1 | ? | 19µM* | ? | ? | 13µM*
Cc1cc(C(=O)N/N=C/c2c[nH]c3ccccc23)cs1 | 16% | 15µM* | 11% | 17% | ?
CCc1nc2cc(Cl)c(Cl)cc2nc1CC | -2% | -2% | -1% | -1% | ·
COc1ccc(CC(=O)Nc2cccc(-c3nnc(-c4cccc(C)c4)o3)c2)cc1OC | 0% | ? | -15% | -41% | -126%
Nc1nc2ccccc2n1/N=C/c1ccc2c(c1)OCO2 | 2µM* | 11µM* | 4µM* | ? | ·
O=C(Cc1sc(-c2ccccc2)nc1-c1ccccc1)Nc1ccccc1 | 0% | -19% | -4% | 6% | 12%
COc1ccc(NC(=O)Cn2c(=O)n(Cc3ccccc3Cl)c(=O)c3cc(OC)c(OC)cc32)cc1OC | · | -1% | · | · | 2%
CC(C)c1ccc2oc(-c3ccc(NC(=O)c4ncn[nH]4)cc3)nc2c1 | ? | 1.5µM* | ? | 9.2µM* | ?
CCN(CC)c1ccc(C(=O)Nc2cccc(F)c2)cc1 | 0.79µM* | ? | 1.1µM* | ? | 8.9µM*
O=C(O)c1cc(N/N=C/c2ccc3c(c2)OCCO3)ccc1Cl | ? | 1.1µM* | ? | 0.29µM* | 0.32µM*
COc1ccc(CN=C(C)c2c(C(F)(F)F)[nH]n(-c3nc4ccccc4s3)c2=O)cc1 | ? | 6.7µM* | 4µM* | 15µM* | -22%
CSc1ccc(CCNC(=O)c2csc3c2CCCCC3)cc1 | · | ? | · | · | 2%
COc1ccc(NC(=O)Nc2cc(-c3cn4cccnc4n3)ccc2OC)cc1 | · | ? | · | · | 7%
Cc1cccc2sc(NC(=O)C3CC3)nc12 | 15% | -11% | 14% | 1% | ·
CCOC(=O)c1ccc(NC(=O)Nc2ccc(Cl)cn2)cc1 | 3% | -1% | 1% | 0% | -1%
Cc1cc(C(=O)Nc2sc3c(c2C#N)CCC(C)C3)no1 (stereo not given) | 1.8µM* | 2.7µM* | 2µM* | 2.1µM* | 14µM*
Cc1ccc(NC(=O)COC(=O)C2=COCCO2)cc1 | -3% | ? | 2% | 8% | -5%
Cc1ccc(-n2ncc3ccccc3c2=O)cc1Cl | 2.5µM* | 5.4µM* | 2.8µM* | ? | 14µM*
Cc1ccc(-n2ncc3c(NCCc4ccccc4)ncnc32)cc1 | · | 24µM* | · | · | ·
Cc1ccc(/C=C2\SC(N3CCCCC3)=NC2=O)cc1 | 30% | 19µM* | ? | 12% | ·
O=C(N/N=C/c1c(F)cccc1Cl)C1CC1 | -6% | 2% | -1% | 0% | ·
SMILES | NPC1 prom act | FLuc modulator | Rab9 promoter act | ELG1 genotox | SMN2 splice enh
CS/C(N)=N/N=C/c1c(O)ccc2ccccc12 | -1% | 3µM* | ? | ? | ·
COc1ccc(OCC(=O)OC(C)CN2CCOCC2)cc1 (stereo not given) | -2% | 2% | -3% | 2% | 2.8µM*
Cc1ccc2nc(N3C(=O)C(O)=C(C(=O)c4ccco4)C3c3cccs3)sc2c1 (stereo not given) | -3% | 17µM* | 16% | 12% | 0%
CCCC(=O)Nc1cccc(-c2nc3cc(C)c(C)cc3o2)c1C | · | 0.27µM* | · | · | ?
Cc1c(C(=O)OCCOc2ccccc2)[nH]c2c1C(=O)CC(c1ccccc1)C2 (stereo not given) | · | 4% | · | · | -19%
COc1c(OC(C)=O)ccc(/C=C/c2ccc3ccccc3n2)c1[N+](=O)[O-] | ? | 1.5µM* | ? | ? | 22µM*
CCN(CC)S(=O)(=O)c1ccc2c(c1)N(CC(=O)Nc1c(C)cc(C)cc1C)C(=O)CS2 | · | -1% | · | · | 14%
CCOc1ccccc1NC(=O)N1CCN(C)c2ncccc21 | · | 0% | · | · | -19%
COc1cccc2c1OCC(C(=O)Nc1nccs1)=C2 | 2.2µM* | 5.4µM* | 2µM* | ? | ·
CCn1nc(C)c(CCN(C)C(=O)Nc2cc(Cl)ccc2C)c1C | · | -1% | · | · | ·
COc1ccc(C)cc1NC(=O)c1cnc2ccc(C)cn2c1=O | · | 1% | · | · | -1%
CCC(=O)c1ccc(-c2ccccc2)cc1 | 3% | 15µM* | 2% | ? | ?
CC(CN1CCOCC1)OC(=O)c1ccc2c(c1)OCCO2 (stereo not given) | ? | 27µM* | 2.2µM* | ? | 26%
CCCCCOC(=O)CSc1ncnc2c1sc1nc(N3CCOCC3)c3c(c12)CCCC3 | · | -1% | · | · | 7%
CC(=O)c1sc(Nc2nc3ccc(F)cc3s2)nc1C | 2.8µM* | 3.4µM* | 1.8µM* | 3% | 13µM*
Cc1ccc(-c2nn(-c3ccc(F)cc3)c3c2cnc2cc(F)c(F)cc23)cc1 | · | -3% | · | · | 8%
COc1cc(OC)cc(C(=O)Nc2cc(C)on2)c1 | -1% | 4% | -2% | 3% | ·
Cc1ccc(C2C(C#N)=C(N)Oc3cc(N)ccc32)cc1 (stereo not given) | -7% | -4% | 5% | -1% | ·
Cc1ccc(Cc2c(C)nn(-c3nc(C)c(C(=O)N4CCCCC4C)s3)c2C)cc1 (stereo not given) | · | -19% | · | · | ·
O=c1[nH]c(SCc2c(F)cccc2Cl)nc2c1CCCC2 | · | -4% | · | · | ·
O=C(c1ccccc1)c1ccc2c(c1)OCCCO2 | 1.8µM* | 8.5µM* | 1.4µM* | ? | ·
COc1ccc(CNC(=O)c2ccc3c(c2)N(C)C(=O)C2CCCCN32)cc1OC (stereo not given) | · | -2% | · | · | ·
CCOC(=O)C1CCN(C(=O)c2cc3cc4ccc(OC)cc4nc3o2)CC1 | 0.63µM* | ? | 0.89µM* | ? | ·
CCOCCCn1c(SCC(=O)Nc2ccccc2)nc2ccccc2c1=O | -3% | -3% | 0% | -4% | ·
Cc1ccc(N2C(=O)C(CC(=O)Nc3cccc(F)c3)N(CCc3ccccc3F)C2=O)cc1 (stereo not given) | · | ? | · | · | -1%
Cc1cccc(C(=O)OCC(=O)c2ccc3c(c2)OCO3)c1O | 0.45µM* | 0.38µM* | 1.4µM* | 2.6µM* | ·
C=CC(=O)CC | · | · | · | · | 6%

Source: PubChem
